Each structure is given as a SMILES string. Several values for one entry are separate records, joined by “and”; a condition that tells them apart may be missing. Equal values may be shown once. About 83,000 compounds went through this panel and 20% of them were active in at least one assay; those are over-represented in the sample as a whole.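 Assay: single dose, 48 h. Readout: percent growth (0 = no net growth; negative = cell death). Active: <10.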 Activity calls are given as the source filed them.

The record followed here is PubChem BioAssay (NCI).

Test systems include SR leukemia; RPMI-8226 leukemia; OVCAR-8 ovarian; OVCAR-5 ovarian; OVCAR-4 ovarian; SK-OV-3 ovarian; IGROV1 ovarian; OVCAR-3 ovarian; HS 578T breast; NCI/ADR-RES ovarian; T-47D breast; BT-549 breast; MDA-MB-435 melanoma; SW-620 colon; MCF7 breast; HCT-116 colon; HCC-2998 colon; KM12 colon.
Experiment in all cases: NCI-60 one-dose screen, 48 h (100 = growth as untreated, 0 = no growth, -100 = all killed)
Conditions in all cases: 10 µM unless noted

Turning to `O=C(N/N=C/c1cccc2ccccc12)C1CC1`, the growth was 93.6% (inactive) with SR leukemia; 85.6% (inactive) and 97.8% (inactive) in the test with RPMI-8226 leukemia; 101% (inactive) and 98.5% (inactive) in the test with OVCAR-8 ovarian; 122% (inactive) and 100% (inactive) in the test on OVCAR-5 ovarian; 101% (inactive) in the test with OVCAR-4 ovarian; 108% (inactive) and 117% (inactive) with SK-OV-3 ovarian. Moreover, the growth in the test on IGROV1 ovarian was 118% (inactive) and 107% (inactive); in the test with OVCAR-3 ovarian, 113% (inactive) and 112% (inactive); with HS 578T breast it was 109% (inactive) and 98.6% (inactive); with NCI/ADR-RES ovarian, 115% (inactive) and 97.8% (inactive); in the test with T-47D breast, 98.9% (inactive) and 109% (inactive); in the test on BT-549 breast it was 101% (inactive). The growth is 117% (inactive) and 97.8% (inactive) in the test on MDA-MB-435 melanoma; 110% (inactive) and 102% (inactive) with SW-620 colon; 80.3% (inactive) and 87.5% (inactive) in the test on MCF7 breast; 106% (inactive) and 102% (inactive) in the test with HCT-116 colon; 104% (inactive) and 101% (inactive) in the test with HCC-2998 colon; 108% (inactive) and 104% (inactive) in the test on KM12 colon.

With `CCN(CC)CCC(CNc1c2ccc([N+](=O)[O-])cc2nc2cc(OC)c(OC)cc12)c1ccccc1` (stereo unspecified), the growth with SR leukemia is -14.8% (active); with RPMI-8226 leukemia, -5.85% (active) and -73% (active); with OVCAR-8 ovarian, 6.28% (active) and -80.7% (active); in the test on OVCAR-5 ovarian, -13.3% (active) and -83.9% (active); with OVCAR-4 ovarian, -53.2% (active) and -94.6% (active); in the test with SK-OV-3 ovarian, 27.3% (inactive) and -64.1% (active). In addition, the growth in the test on IGROV1 ovarian was -49.8% (active) and -64% (active); in the test on OVCAR-3 ovarian, -38% (active) and -100% (active); with HS 578T breast it was 44.4% (inactive); in the test on NCI/ADR-RES ovarian, 30.5% (inactive) and -58.4% (active); in the test with T-47D breast it was -11.2% (active) and -82% (active); with BT-549 breast, -33.9% (active) and -92.7% (active). Also, the growth with MDA-MB-435 melanoma is -92.2% (active) and -97.3% (active); in the test on SW-620 colon it was 6.7% (active); in the test on MCF7 breast, -50.2% (active) and -97.5% (active); in the test with HCT-116 colon, -69% (active) and -89.1% (active); in the test on HCC-2998 colon it was -98.9% (active); in the test with KM12 colon it was -63.5% (active) and -100% (active).

`CN(C)c1ccc(C(=C2C=CC(=[N+](C)C)C=C2)c2ccccc2Cl)cc1`: the growth in the test on SR leukemia is -38.3% (active); in the test with RPMI-8226 leukemia, -22.6% (active); with OVCAR-8 ovarian it was -77.5% (active) and -77.8% (active); in the test with OVCAR-5 ovarian, -27.8% (active) and -93.8% (active); with OVCAR-4 ovarian, 4.46% (active) and -27% (active); in the test with SK-OV-3 ovarian, -38.7% (active) and -32.4% (active). Also, the growth in the test on IGROV1 ovarian is -81.1% (active) and -67.1% (active); in the test on OVCAR-3 ovarian it was -88.9% (active) and -91.4% (active); in the test on HS 578T breast it was -37.3% (active) and -21.2% (active); with NCI/ADR-RES ovarian, 23.2% (inactive) and 9.87% (active); with T-47D breast it was -33.3% (active) and -72.6% (active); in the test with BT-549 breast, -35.9% (active) and 1.51% (active). The growth was -40.9% (active) and -29% (active) in the test on MDA-MB-435 melanoma; -75.8% (active) and -78.1% (active) in the test with SW-620 colon; -9.73% (active) and -58.7% (active) with MCF7 breast; -66.7% (active) and -99.5% (active) in the test with HCT-116 colon; -92.3% (active) and -98.8% (active) in the test on HCC-2998 colon; -94.6% (active) and -87.2% (active) in the test with KM12 colon.

For the compound `Cc1ccc(S(=O)(=O)Nc2nc3ccccc3nc2Nc2ccc3nsnc3c2)cc1`, the growth in the test with SR leukemia was 71.2% (inactive) and 76.1% (inactive); with RPMI-8226 leukemia, 27.5% (inactive); in the test on OVCAR-8 ovarian it was 43.4% (inactive) and 63.3% (inactive); in the test with OVCAR-5 ovarian it was 92.1% (inactive) and 87.2% (inactive); in the test with OVCAR-4 ovarian it was 38.9% (inactive) and 30.7% (inactive); in the test with SK-OV-3 ovarian it was 30.1% (inactive) and 69.2% (inactive). In addition, the growth in the test on IGROV1 ovarian is 66.3% (inactive) and 41.9% (inactive); in the test on OVCAR-3 ovarian, 47.8% (inactive) and 35.2% (inactive); with HS 578T breast, 11.4% (inactive); in the test on NCI/ADR-RES ovarian, 62.8% (inactive) and 43.2% (inactive); with T-47D breast it was 33.6% (inactive) and 62.8% (inactive); with BT-549 breast, 37% (inactive) and 51.5% (inactive). For the same compound, the growth is 36.3% (inactive) and 66.4% (inactive) with MDA-MB-435 melanoma; 77.5% (inactive) and 61% (inactive) in the test on SW-620 colon; 50.9% (inactive) and 50.5% (inactive) with MCF7 breast; 38.4% (inactive) and 42.2% (inactive) with HCT-116 colon; 42.1% (inactive) in the test with HCC-2998 colon; 48.7% (inactive) and 44.1% (inactive) with KM12 colon.

Consider `NC(=O)NO`, for which the growth in the test on SR leukemia is 54.6% (inactive); with RPMI-8226 leukemia, 98.8% (inactive) and 42.1% (inactive); with OVCAR-8 ovarian it was 99.8% (inactive); in the test on OVCAR-5 ovarian it was 108% (inactive) and 45.8% (inactive); in the test with OVCAR-4 ovarian it was 105% (inactive) and 59.5% (inactive); in the test with SK-OV-3 ovarian, 107% (inactive) and 56.4% (inactive). The growth in the test with IGROV1 ovarian is 104% (inactive) and 47% (inactive); in the test with OVCAR-3 ovarian, 110% (inactive) and 70.1% (inactive); in the test with HS 578T breast it was 109% (inactive) and -24.6% (active); in the test with NCI/ADR-RES ovarian, 99.4% (inactive) and 87.4% (inactive); in the test on T-47D breast it was 107% (inactive) and 46.6% (inactive); in the test with BT-549 breast, 110% (inactive) and 41.5% (inactive). Further, the growth with SW-620 colon is 105% (inactive) and 78.4% (inactive); with MCF7 breast, 96.9% (inactive) and 65.2% (inactive); in the test with HCT-116 colon, 109% (inactive) and 67.6% (inactive); in the test on HCC-2998 colon it was 111% (inactive) and 73.1% (inactive); in the test with KM12 colon it was 100% (inactive) and 67.8% (inactive).

Turning to `O=C(Nc1ccc(Br)cc1)c1cc(Br)ccc1O`, the growth in the test with SR leukemia was 1.42% (active); in the test with RPMI-8226 leukemia, 16.9% (inactive) and -8.2% (active); in the test with OVCAR-8 ovarian, 22.5% (inactive) and 20.5% (inactive); with OVCAR-5 ovarian, 30.4% (inactive) and 17.4% (inactive); in the test on OVCAR-4 ovarian it was 9.76% (active) and 24.8% (inactive); in the test on SK-OV-3 ovarian, 4.48% (active) and -11.3% (active). For the same compound, the growth was 13.6% (inactive) with IGROV1 ovarian; -18.3% (active) and -5.1% (active) with OVCAR-3 ovarian; -1.71% (active) and -5.35% (active) in the test on HS 578T breast; 4.45% (active) and -5.6% (active) in the test with NCI/ADR-RES ovarian; 14.7% (inactive) and -7.33% (active) in the test with T-47D breast; -16.1% (active) and -40.7% (active) in the test on BT-549 breast. For the same compound, the growth with SW-620 colon is 12.4% (inactive) and 4.33% (active); with MCF7 breast it was 5.04% (active) and 4.44% (active); in the test with HCT-116 colon, 0.123% (active) and 0.553% (active); in the test on HCC-2998 colon, 24.4% (inactive) and -42.1% (active); in the test on KM12 colon, 4.3% (active) and -15.4% (active).

Take `CN1CCN(C2CCN(C(=O)Nc3cc(Oc4ccc(NC(=O)C5(C(=O)Nc6ccc(F)cc6)CC5)c(F)c4)ccn3)CC2)CC1`: the growth with SR leukemia is -22.9% (active) and 58.4% (inactive); in the test with RPMI-8226 leukemia, -38.9% (active) and 105% (inactive); in the test on OVCAR-8 ovarian, -55% (active) and 91.6% (inactive); in the test with OVCAR-5 ovarian, -10.9% (active) and 94.3% (inactive); in the test with OVCAR-4 ovarian it was -5.41% (active) and 83.2% (inactive); in the test with SK-OV-3 ovarian it was -51.1% (active) and 74.6% (inactive). For the same compound, the growth is -58.6% (active) and 55.3% (inactive) in the test with IGROV1 ovarian; 2.87% (active) and 108% (inactive) in the test on OVCAR-3 ovarian; 56.7% (inactive) in the test on HS 578T breast; 13.3% (inactive) and 99.5% (inactive) with NCI/ADR-RES ovarian; -66.4% (active) and 83.7% (inactive) in the test with T-47D breast; -68.7% (active) and 98.5% (inactive) in the test on BT-549 breast. In addition, the growth in the test on MDA-MB-435 melanoma was -93% (active) and 85.8% (inactive); in the test with SW-620 colon, -14.2% (active) and 122% (inactive); with MCF7 breast, -42.1% (active) and 76% (inactive); in the test with HCT-116 colon, -58.6% (active) and 69.1% (inactive); in the test on HCC-2998 colon, -66.8% (active) and 136% (inactive); in the test with KM12 colon, -46% (active) and 30.4% (inactive).

Turning to `C=C1C(=O)O[C@H]2[C@H]1CC/C(COC(=O)NC1CCC(O)CC1)=C\CC[C@@]1(C)O[C@@H]21` (stereo partly specified), the growth with SR leukemia is 27.3% (inactive) and 23.4% (inactive); with RPMI-8226 leukemia it was 61.4% (inactive) and 54.9% (inactive); with OVCAR-8 ovarian it was 77.1% (inactive) and 79.6% (inactive); in the test with OVCAR-5 ovarian, 83.9% (inactive) and 83.6% (inactive); in the test on OVCAR-4 ovarian, 77.8% (inactive) and 76% (inactive); in the test with SK-OV-3 ovarian, 103% (inactive) and 104% (inactive). Also, the growth in the test on IGROV1 ovarian is 97.4% (inactive) and 78.2% (inactive); in the test on OVCAR-3 ovarian, 44.5% (inactive) and 46.5% (inactive); in the test with HS 578T breast, 92% (inactive) and 87.6% (inactive); in the test with NCI/ADR-RES ovarian, 99.8% (inactive) and 100% (inactive); in the test on T-47D breast, 59.6% (inactive) and 47.6% (inactive); with BT-549 breast, 83.3% (inactive) and 79.1% (inactive). For the same compound, the growth with MDA-MB-435 melanoma is 58.4% (inactive) and 54.8% (inactive); in the test on SW-620 colon it was 27.4% (inactive) and 30.1% (inactive); in the test on MCF7 breast it was 75.2% (inactive) and 66.7% (inactive); in the test with HCT-116 colon it was 41.5% (inactive) and 33% (inactive); in the test with KM12 colon it was 96.8% (inactive) and 97.9% (inactive).
